# According to PubChem BioAssay (EPA / NIEHS):
# Values joined by “and” are separate entries in the source; they are usually repeats but may differ in a detail not shown here. Equal values may be shown once. Results filed as inconclusive are left out. Active and inactive are the calls of the source. How the source made its calls, unless noted: active means hit-call score of the fitted dose curve at least 0.9, where 1 is the maximum; inactive means score below 0.9.
# System: not listed separately
# Assay: ATG_TAL_CIS: Attagene CIS-FACTORIAL HepG2 Assay for human TAL Basal Promoter (AID 2282966);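 further: background control endpoint measuring basal TAL promoter reporter mRNA not a specific factor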
# Details: HepG2 Attagene cis-factorial TAL promoter reporter; actives raise or lower the signal
# Method in brief: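 After 24 hours of chemical exposure, transfected HepG2 cells yielded RNA that was converted to 6-FAM-labelled, HpaI-digested reporter fragments for capillary electrophoresis. Values derive from bidirectional fitting against DMSO controls.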
row,SMILES,outcome
1,c1ccc2c(c1)Nc1ccccc1S2,inactive
2,Cc1ccc(C(=O)Cl)cc1,inactive
3,COP(=O)(O)OC,inactive
4,CC(Cl)CN(C)C (stereo not given),inactive
5,CCOS(=O)(=O)OCC,inactive
6,CC1=C(C(=O)Nc2ccccc2)S(=O)(=O)CCO1,inactive
7,O=P1(N(CCCl)CCCl)NCCCO1 (stereo not given),inactive
8,Cc1c([N+](=O)[O-])cc2c(c1[N+](=O)[O-])C(C)(C)CC2(C)C,inactive
9,Cc1cc(C)c(C(=O)P(=O)(c2ccccc2)c2ccccc2)c(C)c1,inactive

# System: not listed separately
# Assay: ATG_TGFb_CIS: Attagene CIS-FACTORIAL HepG2 Assay for human Transforming Growth Factor (TGF) (AID 2282967)
# Details: HepG2 Attagene CIS TGFb reporter, mRNA transcription; actives raise or lower the signal
# Method in brief: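 Transcript-level reporter readout: HepG2 transfectants, 24 h exposure, RNA to cDNA, reporter-specific PCR, fluorescent primer extension, capillary sizing against ROX standards. Gain- or loss-of-signal relative to DMSO.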
row,SMILES,outcome
1,N#Cc1c(-c2ccc(Cl)cc2)[nH]c(C(F)(F)F)c1Br,inactive
2,Cc1ccc2c(c1N)C(=O)c1ccccc1C2=O,inactive
3,CCN(CC)c1ccccc1,inactive
4,Cc1cccc(N)c1,inactive
5,CCC1(c2ccccc2)C(=O)N=C(O)NC1=O (stereo not given),inactive
6,O=C(O)CF,inactive
7,O=[N+]([O-])c1ccccc1,inactive
8,CC(C)(C)c1ccc(O)cc1,inactive
9,CC(C)CBr,inactive
10,CCCCC(CC)COC(=O)c1c(Br)c(Br)c(Br)c(Br)c1C(=O)OCC(CC)CCCC (stereo not given),inactive
11,C=CC(=O)OCC(F)(F)C(F)F,inactive
12,O=[N+]([O-])c1ccc(Cl)c(Cl)c1,inactive
13,O=[N+]([O-])c1cc(Cl)ccc1Cl,inactive
14,O=S(=O)(c1ccc(O)cc1)c1ccc(O)cc1,inactive
15,CCOC(=O)c1ccccc1N,inactive
16,O=C(O)C(Cl)Cl,inactive
17,Cc1ccc(N)cc1N,inactive
18,OCC(F)(F)OC(F)(F)C(F)(F)OC(F)(F)CO,inactive
19,Nc1ccc(Cl)cc1,inactive

row,SMILES,outcome
1,c1cc2c3c(cccc3c1)CC2,inactive
2,OCC1CO1 (stereo not given),inactive
3,Cn1[nH]nnc1=S,inactive
4,O=C(O)C1C(C(=O)O)C2(Cl)C(Cl)=C(Cl)C1(Cl)C2(Cl)Cl (stereo not given),inactive
5,CC(O)C#N (stereo not given),inactive
6,Oc1ccc(I)cc1,inactive
7,CCNc1nc(Cl)nc(NC(C)(C)C)n1,inactive
8,CCOC(=O)c1ccccc1C(=O)OCC,inactive
9,Cc1ccc([N+](=O)[O-])cc1C,inactive
10,Cc1ccc(O)cc1C,inactive
11,c1ccc2c(c1)Nc1ccccc1S2,inactive
12,Cc1ccc(C(=O)Cl)cc1,inactive
13,COP(=O)(O)OC,inactive
14,CC(Cl)CN(C)C (stereo not given),inactive
15,CCOS(=O)(=O)OCC,inactive
16,CC1=C(C(=O)Nc2ccccc2)S(=O)(=O)CCO1,inactive
17,O=P1(N(CCCl)CCCl)NCCCO1 (stereo not given),inactive
18,Cc1c([N+](=O)[O-])cc2c(c1[N+](=O)[O-])C(C)(C)CC2(C)C,inactive
19,Cc1cc(C)c(C(=O)P(=O)(c2ccccc2)c2ccccc2)c(C)c1,inactive

# System: not listed separately
# Assay: ATG_VDRE_CIS: Attagene CIS-FACTORIAL HepG2 Assay for human Vitamin D Receptor Element (VDRE) (AID 2282968)
# Details: HepG2 VDRE cis-reporter transcription, actives raise or lower the signal
# Method in brief: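 Measures endogenous factor activity through cis-element-driven reporter transcripts in transiently transfected HepG2. Cells are treated 24 h; reporter mRNA is quantified by RT-PCR and capillary electrophoresis; fitting is bidirectional.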
SMILES,AC50,outcome
N#Cc1c(-c2ccc(Cl)cc2)[nH]c(C(F)(F)F)c1Br,0.605 µM (active),
OCC(F)(F)OC(F)(F)C(F)(F)OC(F)(F)C(F)(F)OC(F)(F)F,,inactive
CCN(CC)c1ccccc1,,inactive
Cc1cccc(N)c1,,inactive
CCC1(c2ccccc2)C(=O)N=C(O)NC1=O (stereo not given),,inactive
O=C(O)CF,,inactive
CC(C)CBr,,inactive
CCCCC(CC)COC(=O)c1c(Br)c(Br)c(Br)c(Br)c1C(=O)OCC(CC)CCCC (stereo not given),,inactive
C=CC(=O)OCC(F)(F)C(F)F,90.3 µM (active),
O=[N+]([O-])c1ccc(Cl)c(Cl)c1,,inactive
O=[N+]([O-])c1cc(Cl)ccc1Cl,,inactive
O=S(=O)(c1ccc(O)cc1)c1ccc(O)cc1,,inactive
CCOC(=O)c1ccccc1N,,inactive
Cc1ccc(N)cc1N,,inactive
OCC(F)(F)OC(F)(F)C(F)(F)OC(F)(F)CO,,inactive
OCC1CO1 (stereo not given),,inactive
Cn1[nH]nnc1=S,,inactive
CC(O)C#N (stereo not given),,inactive
Oc1ccc(I)cc1,,inactive
CCNc1nc(Cl)nc(NC(C)(C)C)n1,,inactive
CCOC(=O)c1ccccc1C(=O)OCC,,inactive
Cc1ccc([N+](=O)[O-])cc1C,,inactive
Cc1ccc(C(=O)Cl)cc1,,inactive
CC(Cl)CN(C)C (stereo not given),,inactive
CCOS(=O)(=O)OCC,,inactive
CC1=C(C(=O)Nc2ccccc2)S(=O)(=O)CCO1,9.33 µM (active),
O=P1(N(CCCl)CCCl)NCCCO1 (stereo not given),,inactive
Cc1c([N+](=O)[O-])cc2c(c1[N+](=O)[O-])C(C)(C)CC2(C)C,,inactive
Cc1cc(C)c(C(=O)P(=O)(c2ccccc2)c2ccccc2)c(C)c1,0.54 µM (active),

# Biological target: Nuclear receptor subfamily 1 group I member 3 (Homo sapiens) (UniProt Q14994)
# Assay: ATG_CAR_TRANS: Attagene TRANS-FACTORIAL HepG2 Assay for human Constitutive Androstane Receptor (CAR) (AID 2282969; active means hit-call score of the fitted dose curve at least 0.9, where 1 is the maximum;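 further: activators raise reporter mRNA above DMSO so AC50 marks induction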)
# Details: HepG2 Attagene TRANS-FACTORIAL CAR reporter
# Method in brief: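 Signal is reporter mRNA induction relative to DMSO, measured 24 h after dosing by RT-PCR with fluorescent primer extension and capillary electrophoresis. Human HepG2 liver cells carried transiently transfected chimeric NR-Gal4/GAL4-UAS reporter constructs.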
# Nuclear receptor subfamily 1 group I member 3 (Homo sapiens), sequence (Q14994 whole entry, looked up): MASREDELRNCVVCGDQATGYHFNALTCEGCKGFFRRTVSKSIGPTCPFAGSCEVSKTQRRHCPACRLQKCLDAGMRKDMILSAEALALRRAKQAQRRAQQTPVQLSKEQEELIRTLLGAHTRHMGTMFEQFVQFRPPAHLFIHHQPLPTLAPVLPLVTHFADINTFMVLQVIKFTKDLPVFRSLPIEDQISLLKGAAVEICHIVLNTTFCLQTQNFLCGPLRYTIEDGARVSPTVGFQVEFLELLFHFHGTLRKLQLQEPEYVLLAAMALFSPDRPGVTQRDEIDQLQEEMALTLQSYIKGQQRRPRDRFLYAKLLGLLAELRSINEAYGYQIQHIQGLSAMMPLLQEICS
row,SMILES,outcome
1,Cc1ccc2c(c1N)C(=O)c1ccccc1C2=O,inactive
2,OCC(F)(F)OC(F)(F)C(F)(F)OC(F)(F)C(F)(F)OC(F)(F)F,inactive
3,c1cc2c3c(cccc3c1)CC2,inactive
4,c1ccc2c(c1)Nc1ccccc1S2,inactive
5,COP(=O)(O)OC,inactive

# Biological target: Estrogen receptor (Homo sapiens) (UniProt P03372)
# Assay: ATG_ERa_TRANS: Attagene TRANS-FACTORIAL HepG2 Assay for human Estrogen Receptor alpha (ERa) (AID 2282970; active means hit-call score of the fitted dose curve at least 0.9, where 1 is the maximum)
# Details: HepG2 Attagene TRANS ERa GAL4 reporter, mRNA
# Method in brief: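 Liver-derived HepG2 cells expressing chimeric nuclear receptor-Gal4 proteins from transient transfection were exposed for 24 hours. Gain of reporter mRNA signal versus DMSO, read by capillary electrophoresis of FAM-labelled PCR products, was recorded.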
# Estrogen receptor (Homo sapiens), sequence (P03372 whole entry, looked up): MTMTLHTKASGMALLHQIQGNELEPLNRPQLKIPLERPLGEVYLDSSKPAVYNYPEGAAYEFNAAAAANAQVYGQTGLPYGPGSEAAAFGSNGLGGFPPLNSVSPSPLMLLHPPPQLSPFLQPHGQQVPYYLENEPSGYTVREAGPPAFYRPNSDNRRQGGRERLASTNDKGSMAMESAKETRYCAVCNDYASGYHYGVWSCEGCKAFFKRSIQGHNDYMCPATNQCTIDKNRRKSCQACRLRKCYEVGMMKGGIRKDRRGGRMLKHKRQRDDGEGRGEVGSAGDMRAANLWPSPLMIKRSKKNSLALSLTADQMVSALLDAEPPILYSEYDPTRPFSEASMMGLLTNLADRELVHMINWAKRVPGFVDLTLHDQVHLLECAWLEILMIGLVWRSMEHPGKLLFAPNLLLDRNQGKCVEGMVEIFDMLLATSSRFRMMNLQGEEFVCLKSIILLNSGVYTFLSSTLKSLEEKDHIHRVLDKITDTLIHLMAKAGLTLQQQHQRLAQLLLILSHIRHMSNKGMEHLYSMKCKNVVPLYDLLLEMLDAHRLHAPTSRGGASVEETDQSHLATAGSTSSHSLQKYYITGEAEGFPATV
SMILES,outcome,AC50
N#Cc1c(-c2ccc(Cl)cc2)[nH]c(C(F)(F)F)c1Br,inactive,
Cc1ccc2c(c1N)C(=O)c1ccccc1C2=O,,4.04 µM (active)
OCC(F)(F)OC(F)(F)C(F)(F)OC(F)(F)C(F)(F)OC(F)(F)F,,6.04 µM (active) and 4.34 µM (active)
CCN(CC)c1ccccc1,inactive,
O=[N+]([O-])c1ccccc1,,19.8 µM (active)
CC(C)CBr,inactive,
CCCCC(CC)COC(=O)c1c(Br)c(Br)c(Br)c(Br)c1C(=O)OCC(CC)CCCC (stereo not given),inactive,
O=[N+]([O-])c1ccc(Cl)c(Cl)c1,inactive,
O=[N+]([O-])c1cc(Cl)ccc1Cl,inactive,
O=S(=O)(c1ccc(O)cc1)c1ccc(O)cc1,,1.06 µM (active)
CCOC(=O)c1ccccc1N,inactive,
Cc1ccc(N)cc1N,inactive,
OCC(F)(F)OC(F)(F)C(F)(F)OC(F)(F)CO,,9.78 µM (active)
Nc1ccc(Cl)cc1,inactive,
c1cc2c3c(cccc3c1)CC2,inactive,
OCC1CO1 (stereo not given),inactive,
O=C(O)C1C(C(=O)O)C2(Cl)C(Cl)=C(Cl)C1(Cl)C2(Cl)Cl (stereo not given),inactive,
CC(O)C#N (stereo not given),inactive,
Oc1ccc(I)cc1,,19.7 µM (active)
CCNc1nc(Cl)nc(NC(C)(C)C)n1,,1.54 µM (active)
CCOC(=O)c1ccccc1C(=O)OCC,inactive,
Cc1ccc([N+](=O)[O-])cc1C,inactive,
Cc1ccc(O)cc1C,,72.4 µM (active)
c1ccc2c(c1)Nc1ccccc1S2,,11.7 µM (active)
COP(=O)(O)OC,inactive,
CC(Cl)CN(C)C (stereo not given),inactive,
O=P1(N(CCCl)CCCl)NCCCO1 (stereo not given),,17 µM (active)
Cc1c([N+](=O)[O-])cc2c(c1[N+](=O)[O-])C(C)(C)CC2(C)C,inactive,
Cc1cc(C)c(C(=O)P(=O)(c2ccccc2)c2ccccc2)c(C)c1,,25.5 µM (active)
